From PubChem BioAssay (NCI) come the findings set out here.

Several values for one entry are separate records, joined by “and”; a condition that tells them apart may be missing. Equal entries are not always repeated. This is part of a sample that, as a whole, favours compounds with a hit. Of some 79,000 tested, about 15% had one in any assay. Unmarked numbers belong to inactive results. Activity calls are given as the source filed them. Cut-off read from the data, not from the text of the source: active = growth inhibition above about 70%; inactive = the rest.

Experiment [1] in a line: NCI Yeast Anticancer Drug Screen. Data for the rad50 strain (AID 155).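 Note: 0% = growth of vehicle-only cultures of the same strain.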 The conditions noted are these: S. cerevisiae rad50 strain growth inhibition; at 50.0 µM; stronger effect = higher value. Put shortly:
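Inhibition values express reduced yeast growth in compound-treated cultures relative to vehicle-treated controls.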

A short description of experiment [2]: NCI Yeast Anticancer Drug Screen. Data for the mec2-1 strain (AID 157). The conditions noted are these: S. cerevisiae mec2-1 strain, at 50.0 µM, stronger effect = higher value. In a few lines:
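Cells of the genetically defined mec2-1 yeast strain are incubated with test compound. Inhibition of growth is calculated against vehicle-treated controls.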

The nature of experiment [3]: NCI Yeast Anticancer Drug Screen. Data for the sgs1 mgt1 strain (AID 161).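 Note: 0% = growth of cultures given vehicle only.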 The conditions noted are these: S. cerevisiae sgs1 mgt1 strain, at 50.0 µM, stronger effect = higher value. Put shortly:
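Mutant yeast exposed to compound; growth scored against vehicle-only wells.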

Experiment [4] in a line: NCI Yeast Anticancer Drug Screen. Data for the cln2 rad14 strain (AID 165).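 Note: 0% = growth equal to vehicle treated cultures.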 The conditions noted are these: S. cerevisiae cln2 rad14 strain, at 50.0 µM, stronger effect = higher value. Put shortly:
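The screen exposed genetically defined yeast (cln2 rad14) to test compounds and scored growth inhibition relative to vehicle-treated controls.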

Experiment [5] in a line: NCI Yeast Anticancer Drug Screen. Data for the bub3 strain (AID 167). The conditions noted are these: S. cerevisiae bub3 mutant strain, at 50.0 µM, stronger effect = higher value. In a few lines:
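Steps: expose the mutant yeast strain to compound; grow alongside vehicle-treated cultures; measure growth; express inhibition against the vehicle cultures.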

Experiment [6] can be described thus: NCI Yeast Anticancer Drug Screen. Data for the mlh1 rad18 strain (AID 175). As to conditions: S. cerevisiae mlh1 rad18 strain growth inhibition; at 50.0 µM; stronger effect = higher value. In a few lines:
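Compound-treated yeast growth, normalised to vehicle controls. Strain bears defined DNA repair mutations.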

For the compound `O=c1c2ccccc2sc2c1c(N(CCCl)CCCl)cc1ccccc12`, the growth inhibition was 39.2% in experiment [1]; 5.5% in experiment [2]; 20.1% in experiment [3]; 17.5% in experiment [4]; -5.85% in experiment [5]; 18.8% in experiment [6].
Regarding `CCOc1ccc([N+](=O)[O-])cc1CNCCBr`, the growth inhibition was 3.3% in experiment [1]; -1.3% in experiment [2]; -0.45% in experiment [3]; -22.1% in experiment [4]; -3.1% in experiment [5]; 12.2% in experiment [6].
Regarding `COC1C(O)C(C)OC(O[C@@H]2C[C@H]3CC[C@@H]4[C@H](CC[C@]5(C)[C@@H](C6=CC(=O)OC6)CC[C@]45O)[C@@]3(C)[C@H](O)C2)C1O` (stereo partly specified), the growth inhibition in experiment [1] is 1.4%; in experiment [2], -12.5%; in experiment [3], -3.55%; in experiment [4], -6.35%; in experiment [5], 1%; in experiment [6], 3.8%.
Regarding `COC1OC2COC(c3ccccc3)OC2C2N=C(N)N([N+](=O)[O-])C12OS(C)(=O)=O` (stereo unspecified), the growth inhibition in experiment [1] was -4.8%; in experiment [2], -5.4%; in experiment [3] it was -12.2%; in experiment [4], -21.1%; in experiment [5], -3.6%; in experiment [6], 3.75%.
Consider `CN1C(=O)CC(=O)N(C)P1(=O)Oc1ccccc1`, for which the growth inhibition was -6% in experiment [1]; 3.25% in experiment [2]; 14% in experiment [3]; -1.6% in experiment [4]; -1.7% in experiment [5]; 4.15% in experiment [6].
`CC(Cl)[N+](=O)[O-]` (stereo unspecified): the growth inhibition in experiment [1] is 15.4%; in experiment [2] it was -10.2%; in experiment [3] it was 2.55%; in experiment [4], 16.9%; in experiment [5], 9%; in experiment [6], 1.9%.
On to `CCCCCCCCCCOC(=O)CC(C)=O.CCCCCCCCCCOC(=O)CC(C)=O.[Ni+2]`, for which the growth inhibition is -37.5% in experiment [1]; -9.3% in experiment [2]; -26.4% in experiment [3]; -45.1% in experiment [4]; 2.3% in experiment [5]; -39% in experiment [6].
For the compound `COP(=O)(NC(=O)OC(C)C)OC`, the growth inhibition in experiment [1] was -37.1%; in experiment [2], -21.2%; in experiment [3], -9.8%; in experiment [4] it was 5.2%; in experiment [5], -15.4%; in experiment [6], -7.95%.
With `Nc1nc(N)[nH]c(=O)n1`, the growth inhibition was -20.1% in experiment [1]; -12.5% in experiment [2]; -39% in experiment [3]; -29.4% in experiment [4]; -36.4% in experiment [5]; -40% in experiment [6].
`Nc1nc(N)n2c(N)nnc2n1`: the growth inhibition was -3.4% in experiment [1]; -19.4% in experiment [2]; -0.25% in experiment [3]; 1.5% in experiment [4]; 4.65% in experiment [5]; 13.7% in experiment [6].
On to `[F][Sn]([c]1ccc(Cl)cc1)([c]1ccc(Cl)cc1)[c]1ccc(Cl)cc1`, for which the growth inhibition was 98.2% (active) in experiment [1]; 95.2% (active) in experiment [2]; 98.5% (active) in experiment [3]; 95.9% (active) in experiment [4]; 96.2% (active) in experiment [5]; 98.2% (active) in experiment [6].
Take `CN1CN(c2ccccc2)C2(CCN(CC(C)(c3ccc(F)cc3)C3OCCCO3)CC2)C1=O` (stereo unspecified): the growth inhibition in experiment [1] was -22.9%; in experiment [2] it was -18.9%; in experiment [3], -21.9%; in experiment [4], -5.3%; in experiment [5] it was -27.1%; in experiment [6], 8.95%.
For `CC(C)N([P-]C(=O)[P-]N(C(C)C)C(C)C)C(C)C.[C-]#[O+].[C-]#[O+].[C-]#[O+].[C-]#[O+].[C-]#[O+].[C-]#[O+].[Fe].[Fe]` (stereo unspecified), the growth inhibition in experiment [1] was 3.4%; in experiment [2], 0.15%; in experiment [3], 3.55%; in experiment [4], 11.3%; in experiment [5] it was 2.3%; in experiment [6] it was -0.9%.
In the case of `CCCCOP(=O)(OCCCC)Oc1cccc([N+](=O)[O-])c1`, the growth inhibition was 6.6% in experiment [1]; 46.1% in experiment [2]; 18.9% in experiment [3]; 28.2% in experiment [4]; 42.3% in experiment [5]; 14.5% in experiment [6].
For the compound `C/C=C/CC1(CCC(C)C)C(=O)NC(=O)NC1=O`, the growth inhibition in experiment [1] was 24.4% and 26.9%; in experiment [2] it was 8.05% and -0.65%; in experiment [3], 9.9% and 4.75%; in experiment [4], -19.1% and -4.55%; in experiment [5] it was -5.4% and -2.35%; in experiment [6], 10.3% and 17.4%.
In the case of `COC1CC(OC2C(C)OC(OC3C(C)OC(OC4C(C)OC(O[C@H]5CC[C@@]6(C)C(=CC[C@]7(O)[C@@H]6C[C@@H](OC(C)=O)[C@@]6(C)[C@]7(O)CC[C@@]6(O)C(C)=O)C5)CC4OC)CC3OC)CC2OC)OC(C)C1O` (stereo partly specified), the growth inhibition in experiment [1] was -7.85%; in experiment [2], -7.45%; in experiment [3], -9.55%; in experiment [4] it was -3.7%; in experiment [5], -12.7%; in experiment [6], -47.1%.
